HePTP inhibitor: blocks human HePTP tyrosine phosphatase. recombinant HePTP phosphatase activity, OD absorbance. inhibition, % at 20 µM. 110,000 tested, 0.64% active; in the data active means inhibition above about 50%;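 further: plate controls were vehicle for no effect and reference inhibitor for full effect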
Candida biofilm: kills Candida albicans biofilms; C. albicans biofilm + clotrimazole, Alamar Blue; inhibition, % at 6 µM; 85,000 tested, 0.14% active;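 active means inhibition above 20%; inactive means inhibition below 20%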;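 further: preformed 24 hr biofilms exposed to compound for 48 hr; 0% = biofilm without compound and 100% = blank killed by clotrimazole plus chlorhexidine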
DAT uptake mod: modulates human dopamine transporter uptake under cocaine | LLC-PK1 hDAT cells, [14C]-dopamine uptake with cocaine IC80; actives deviate in either direction | 110,000 tested, 1.3% active | Q01959 | B-score at 10 µM;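 active means Z score or B-score, a plate-position-corrected score, falls beyond the plate's 99.7% confidence bounds, in either direction; inactive means both scores lie inside the 99.7% bounds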;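 further: scored against the spread of the other compound wells on the same plate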
Target sequence (Q01959 whole entry, looked up): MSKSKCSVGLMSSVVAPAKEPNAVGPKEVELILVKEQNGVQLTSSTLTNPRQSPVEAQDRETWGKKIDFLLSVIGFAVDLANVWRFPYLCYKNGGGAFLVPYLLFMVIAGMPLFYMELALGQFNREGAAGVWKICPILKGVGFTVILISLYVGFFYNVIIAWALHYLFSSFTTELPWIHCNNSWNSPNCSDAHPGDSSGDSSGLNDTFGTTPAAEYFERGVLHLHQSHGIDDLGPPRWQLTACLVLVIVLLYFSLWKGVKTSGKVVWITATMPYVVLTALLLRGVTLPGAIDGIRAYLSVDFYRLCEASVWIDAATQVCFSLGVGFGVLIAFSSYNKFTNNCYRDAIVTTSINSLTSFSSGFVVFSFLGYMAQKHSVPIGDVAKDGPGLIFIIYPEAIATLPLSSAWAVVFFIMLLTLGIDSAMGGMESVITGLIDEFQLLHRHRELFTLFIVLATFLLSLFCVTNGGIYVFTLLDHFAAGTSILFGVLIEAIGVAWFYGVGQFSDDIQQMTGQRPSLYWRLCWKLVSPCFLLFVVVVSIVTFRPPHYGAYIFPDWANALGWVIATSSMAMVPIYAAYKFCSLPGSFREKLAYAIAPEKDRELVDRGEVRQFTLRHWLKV
D1 allo mod: allosteric modulators of human D1 dopamine receptor; P21728; HEK293 D1, CRE-luciferase, dopamine EC30 potentiation; actives deviate in either direction; B-score at 10 µM; 58,000 tested, 5.9% active;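 active means luminescence count or its row- and column-corrected plate score outside the 99.7% band of the plate's sample wells, on either side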
TNAP act DEA: human TNAP activation, intermediate phosphate acceptor | purified TNAP, CDP-star luminescence, 100 mM DEA, 30 min; hits give high values; scale: 0 levamisole-inhibited, 1 vehicle-only enzyme | activation factor at 20 µM | 64,000 tested, under 10 active;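 active means activation factor of at least 2 at 20 µM, relative to controls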
PLAP activator: human PLAP activation | P05187 | purified PLAP enzyme, luminescent substrate read-out; hits give high values | activation fold at 20 µM | 96,000 tested, 1.2% active | AID 696; in the data active means activation fold above about 2
* marks the source's active call; other numbers are inactive results; . = no result shown. This excerpt belongs to a sample that is enriched for hits.

SMILES	HePTP inhibitor	Candida biofilm	DAT uptake mod	D1 allo mod	TNAP act DEA	PLAP activator
CCSc1nnc(NC(=O)c2c(-c3c(Cl)cccc3Cl)noc2C)s1	-25	.	.	.	.	.
COc1ccc(-c2n[nH]c(=S)n2CC(C)C)cc1	.	-2	1.3	.	.	2.5*
O=C(NCc1cccc(Cl)c1)c1cnccn1	6	7	-0.089	0.44	1	1.4
Cn1c(N2CCOCC2)nc2c1c(=O)n(Cc1ccc(Cl)cc1)c(=O)n2C	7	5	0.77	4.4*	0.9	.
CC(C)COc1ccc(C(=O)Nc2cccc(C(F)(F)F)c2)cc1	-1	.	.	.	.	.
O=C(/C=C\Nc1ccc2c(c1)OCO2)c1ccccn1	10	0	0.92	-8*	0.9	1
Cc1ccc(C2/C(=C(\O)c3cnn(-c4ccccc4)c3C)C(=O)C(=O)N2CCN(C)C)o1 (stereo not drawn)	-6	-2	-2.4*	-0.49	1	.
CCOC(=O)c1c(C)c(C(=O)NCc2cccs2)c(C)n1CC	9	13	2.8*	3.5	1	1.1
Fc1ccc(-c2nnc(NC3=NCCCCC3)o2)cc1	8	.	.	-6.6*	1	1.2
CCC(=O)N1CCc2cc(S(=O)(=O)NCCCN3CCN(Cc4ccccc4)CC3)ccc21	5	-5	.	0.028	0.9	2*
CCOc1ccc(/C=N/NC(=O)C(=O)NCc2cccnc2)cc1	-5	.	.	.	.	.
CSc1nc(NC(C)C)nc(N2CCOCC2)n1	-2	-3	-0.086	18*	0.9	0.7
O=C1OCc2cc(NC(=O)C3CCCO3)ccc21 (stereo not drawn)	-9	5	-1.4	-0.66	0.8	0.9
COc1cccc(-c2cc(C(=O)Nc3cnn(Cc4ccccc4C)c3)no2)c1	6	.	.	-0.36	1	1
CCOC(=O)C(=CNc1ccccc1O)C(=O)OCC	6	.	.	.	.	.
COc1ccc(NC(=O)C(=O)N/N=C/c2cccc(OC)c2O)cc1	-19	.	.	.	.	.
CCC1=NN2C(=N)/C(=C/c3ccc(OC(=O)c4ccc(F)cc4)c(OC)c3)C(=O)N=C2S1	8	.	.	.	.	.
Cc1cc(C)cc(NC(=O)CSc2nc3ccncc3[nH]2)c1	.	13	-0.76	.	.	2.2*
CC(C)CC(=O)Nc1ccc(-c2cn3ccsc3n2)cc1	9	2	0.21	-4.5*	0.9	1
COC(=O)CCn1nnc(-c2ccc(C)cc2)n1	9	7	-0.016	-0.11	1	1.1
O=C(Nc1cccnc1)C1CC(c2ccccc2O)=NO1 (stereo not drawn)	.	.	-0.27	.	.	2*
C=C(C)Cn1c(CCCNC(=O)C(C)(C)C)nc2ccccc21	8	.	-9.3*	-0.34	0.9	.
N#CC1=C(N)Oc2cc(O)ccc2C1c1ccncc1 (stereo not drawn)	4	7	0.31	.	0.9	0.9
Cc1cccc(NC(=O)c2cc(-c3ccc(Cl)cc3)nc3ccccc23)n1	-8	.	.	.	.	.
CCOc1cccc(C2C(C(=O)Nc3ccccc3OC)=C(C)NC3=C2C(=O)CCC3)c1 (stereo not drawn)	4	.	.	.	.	.
SMILES	HePTP inhibitor	Candida biofilm	DAT uptake mod	D1 allo mod	TNAP act DEA	PLAP activator
COc1ccc(C2N3CC4(C)CN2CC(C)(C3)C4)cc1OC (stereo not drawn)	-5	6	-7.5*	.	1	0.9
COc1ccc(Cl)cc1N=CC1=C(O)CC(C)(C)CC1=O	-2	.	.	.	.	.
O=C(c1ccc2c(=O)n3c(nc2c1)CCCCC3)N1CCN(C(c2ccccc2)c2ccccc2)CC1	.	.	-4.1*	.	.	1.6
Cc1ccc(C(=O)Nc2nc3ccccc3n2CCN2CCCC2)cc1	5	5	1.1	-2.8	1	2.8*
O=C(C1CC1)N1CCc2cc(Br)cc(S(=O)(=O)N3CCCCCC3)c21	10	7	6*	.	0.9	1.5
CC(=O)c1cc2c(cc1NS(=O)(=O)c1ccc3c(c1)OCCO3)OCO2	9	7	0.11	4.1*	0.9	1
COc1ccc(-c2nc(SCC(=O)Nc3cc(C)on3)n[nH]2)cc1	.	.	1.2	.	.	2.1*
Cc1nc(NCc2ccco2)c2c3c(sc2n1)CCC3	-7	-1	0.078	-4.7*	0.9	1.1
O=C(NCc1cccnc1)C(=O)Nc1ccc(Cl)c(C(F)(F)F)c1	-3	.	.	.	.	.
Fc1ccc(-c2nnc(-c3ccc(F)cc3)o2)cc1	5	.	.	.	.	.
O=c1c2ccccc2[nH]c(=S)n1Cc1cccnc1	-5	2	1.1	1.9	1.1	0.9
O=C1OC(/C=C/c2ccccc2)=NC/1=C/c1ccccc1	2	.	.	.	.	.
COCCOC(=O)C1=C(C)NC2=C(C(=O)CCC2)C1c1ccc(OCc2ccccc2)c(OC)c1 (stereo not drawn)	8	.	.	.	.	.
Nc1c(S(=O)(=O)c2cccs2)c2nc3ccccc3nc2n1Cc1cccs1	7	3	-0.82	0.58	0.8	0.9
C=CCOC(=O)c1[nH]c2c(c1C)C(=O)CC(c1cc(OC)c(OC)c(OC)c1)C2 (stereo not drawn)	-8	-3	-0.36	-3.2*	1	1.1

Compound activity as filed in PubChem BioAssay.
